# Rows were chosen to be rich in hits. Some 11% of all compounds tested hit in one or more screens of this group.
# VDR inh = inhibitors of human vitamin D receptor | AID 504847 | VDR-SRC2-3 peptide fluorescence polarization, 2 h | 400,000 compounds, 0.93% hits | Potency, µM, usual class: inhibitors
#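 Fluorescence polarization assay of small-molecule disruption of VDR binding to coregulator peptide SRC2-3. Compounds and controls pin-transferred, then read after 2 h incubation at ambient room temperature.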
# PLK1 PBD block = inhibitors of human PLK1 polo-box domain binding; Plk1 PBD binding of FITC phosphopeptide, fluorescence polarization; P53350; Potency, µM, most hits filed as inhibitors; AID 720504; 360,000 compounds, 2.8% hits; also: series mostly up to about 57 µM; nearly all actives have a fitted effect of over 65% in size
# HP1b binding inh = HP1-beta chromodomain-methylated histone interaction inhibition; Potency, µM (titrated, usually from 114 µM), usual class: inhibitors; 390,000 compounds, 0.56% hits; AlphaScreen HP1-beta / biotin-H3K9me3 peptide binding; also: nearly all actives have a fitted effect of over 70% in size
#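 Compound inhibition of the preformed complex between 50 nM HP1-beta and 50 nM biotinylated H3K9me3 peptide was read by AlphaScreen. Buffer was PBS pH 7.4 with 0.01% Tween-20. Incubations ran 30 min at room temperature, with 10 ug/mL donor/acceptor beads.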
# JMJD2A Tudor = inhibitors of human JMJD2A Tudor domain. O75164. AlphaScreen JMJD2A-Tudor / H3K4me3 peptide binding. Potency, µM (doses to about 114 µM), most hits filed as inhibitors. 390,000 compounds, 4.4% hits; also: nearly all actives have a fitted effect of over 50% in size
# BAZ2B block = BAZ2B (human) inhibition; Q9UIF8; AlphaScreen BAZ2B-H3K14Ac peptide displacement; Potency, µM (doses to about 114 µM), most hits filed as inhibitors; 360,000 compounds, 4.4% hits; AID 504333; also: nearly all actives have a fitted effect of over 60% in size
#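 BAZ2B 50 nM plus b-H3(5-23)K14Ac 50 nM, PBS pH 7.4/0.01% Tween-20, 30 min RT; compound added (max 110 uM), 30 min RT; streptavidin donor/Ni-chelate acceptor beads 10 ug/mL final, 20 min dark; AlphaScreen read.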
# G9a inh = blocks human histone lysine methyltransferase G9a | Potency, µM (series often up to 102 µM), most hits filed as inhibitors | 350,000 compounds, 8.8% hits | G9a H3K9 monomethylation, AlphaScreen, 2 h; also: nearly all actives have a fitted effect of over 75% in size
#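 Using a bead-based AlphaScreen, monomethylated H3K9 product from 2 h room-temperature reactions (G9a 20 nM, peptide 500 nM, SAM 20 uM) was detected with 0.5 ug/mL rabbit anti-H3K9me1 antibody.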
# Hits are given with their value; – = inactive; ? = inconclusive; · = no result shown; ! = not active in a repeat; [ ] = remark or other dose. Calls follow the shape of the dose curve; as a rule, active = well fitted curve in the direction sought with a large enough effect; inconclusive = small, poorly fitted or top-dose-only effect, or another doubt; inactive = no such curve, though single readings can be large; an effect the other way counts as inactive or inconclusive.
SMILES,VDR inh,PLK1 PBD block,HP1b binding inh,JMJD2A Tudor,BAZ2B block,G9a inh
COc1ccc(S(=O)(=O)Nc2ccccc2)cc1OC,–,–,–,–,–,–
COc1cc(C(=O)NCCNC(=O)c2ccco2)cc(OC)c1OC,?,27µM,?,?,·,·
Cc1c(C)[n+](=O)c2c(n1[O-])C(Br)CCC2Br (stereo not drawn),–,–,–,79.4µM,79.4µM,1µM
COc1ccc(NS(=O)(=O)c2cc(NC(=O)CCNC(C)=O)ccc2N2CCCCC2)cc1,–,–,–,–,–,–[2.33 µM]
O=C(NCCc1cccc(Cl)c1)c1cccc(-n2cnnn2)c1,–,–,–,–,–,45µM
Cc1ccc(S(=O)(=O)N(C)C[C@@H]2OCCCC[C@H](C)Oc3ccc(NC(=O)Nc4ccc(F)cc4)cc3C(=O)N([C@H](C)CO)C[C@H]2C)cc1,·,–,·,·,·,·
CC(C)=NNc1nc(-c2ccccc2)cs1,–,–,–,–,–,?
CCN=C1NN=C(c2ccc(C)cc2)CS1,?,?,–,–,–,31.6µM
O=Cc1cc(Cl)ccc1OCCN1CCC(Cc2ccccc2)CC1,–,–,?,20µM,?,25µM
OCCOCCN1CCN(Cc2cccc(Oc3ccccc3)c2)CC1,–,·,·,·,·,·
Cc1cccc(N2CCN(C(=O)Cc3cn(C)c4ccccc34)CC2)c1C,20µM,11.9µM,?,17.8µM,?,50.1µM
COc1ccc(C(CCN2CCCC2)c2c(OC)cc(OC)c3c(-c4ccccc4)cc(=O)oc23)cc1 (stereo not drawn),–,–,–,?,–,–[12.7 µM]
CC(C)c1nnc(NC(=O)Cc2cccs2)s1,?,–,–,–,–,–
Oc1cccc(C(=S)N2CCN(Cc3ccccc3)CC2)c1,–,15µM,?,?,–,?
CCOc1ccc(NC(=O)c2cc3sc(Cl)cc3n2CC)cc1,–,·,–,–,–,–
COc1ccc(CNC(=O)C2CCCN(C(=O)N3CCOc4ccccc43)C2)cc1 (stereo not drawn),–,·,–,–,–,–
COc1ccc2[nH]c(C)c(CCNS(=O)(=O)c3cc(F)ccc3OC)c2c1,–,·,–,?,?,–
Cc1ccc(NC(=O)C2CCCN(S(=O)(=O)c3cnc[nH]3)C2)c(Br)c1 (stereo not drawn),?,24µM!,–,?,–,–
COc1ccc(C(=O)N2CCCC(c3cc(C(=O)NCc4cccnc4)no3)C2)cc1 (stereo not drawn),·,–,·,·,·,·
Cc1cc(C)cc(OCC(=O)N(C)CC(=O)Nc2ccc(N3CCOCC3)cc2)c1,–,–,–,–,–,35.5µM
COc1ccc(C)cc1NC(=O)CCNC(=O)Cn1ccc2ccccc2c1=O,–,–,–,–,–,–
O=C(O)CCNc1cc2ccccc2cc1C(=O)O,–,–,–,40µM,·,?
CCC(=O)Nc1ccc(N2CCC(C)CC2)cc1,–,–,–,–,–,8.9µM
C=CCSc1nnc(-c2cnn(-c3ccccc3)c2-n2cccc2)n1C,–,–,–,–,–,–[12.7 µM]
O=C(NCC1COc2ccccc2O1)c1cccc(S(=O)(=O)N2CCCCC2)c1 (stereo not drawn),–,–,–,–,–,–[12.7 µM]
SMILES,VDR inh,PLK1 PBD block,HP1b binding inh,JMJD2A Tudor,BAZ2B block,G9a inh
C=CCn1c(SCC(=O)NCCOC)nnc1-c1cc2c(s1)CCC(CC)C2 (stereo not drawn),–,–,–,–,–,–
Cc1cccc(-c2nc3c(cnn3-c3ccccc3)c(=O)n2-c2ccc(Br)cc2)c1,–,·,–,–,–,–
COc1ccc(CNc2nc(-c3ccco3)nn2C(=O)c2ccccc2Cl)cc1,–,·,–,–,–,–
S=c1[nH]nc(-c2n[nH]c3c2CCC3)n1/N=C/C=C/c1ccco1,–,?,–,5µM,?,·
COc1ccc2[nH]c3c(c2c1)CCN1C(=O)C(CC(=O)NCC24CC5CC(CC(C5)C2)C4)C[C@H](C(=O)N2CCOCC2)[C@@]31CCC1CCCC1 (stereo partly drawn),?,?,–,39.8µM,·,·
Cc1cc(C)c(C#N)c(SCCN2CCOCC2)n1,–,–,–,–,–,·
COC(=O)c1ccc(C(=O)OC)c(NC(=O)CSc2cccc[n+]2[O-])c1,–,23.8µM,?,44.7µM,–,·
O=C(CCNc1ccc(Br)cc1)c1cccc([N+](=O)[O-])c1,89µM,?,79µM,20µM,?,3.2µM
COc1ccc(C2=NNC(c3cc(Cl)cc4c3OCOC4)C2)c(O)c1 (stereo not drawn),·,·,·,·,–,50µM
O=C(Nc1cc(Sc2ccccn2)cc([N+](=O)[O-])c1)c1ccc([N+](=O)[O-])cc1,?,1.1µM,–,3.2µM,?,–[12.7 µM]
COc1ccc(N(CC(=O)NC(C)c2ccccc2)S(=O)(=O)c2ccc(C)cc2)cc1 (stereo not drawn),–,–,–,–,–,–
Nc1c(S(=O)(=O)O)cc(NC(=O)c2ccccc2)c2c1C(=O)c1ccccc1C2=O,?,21µM,?,2.5µM,3.5µM,?
C=CC[n+]1c(/C=C2\C=Cc3cc(C)ccc3N2CC)ccc2ccccc21,–,–,?,50µM,35µM,28µM
Cc1cccc(NC(=O)CNC(=O)COc2cccnc2[N+](=O)[O-])c1C,–,–,–,–,–,–[2.33 µM]
CN(C)c1ccc(/C=N/N2CCN(Cc3ccccc3Cl)CC2)cc1,–,–,?,32µM,50µM,?
CCc1nnc(NC(=O)c2ccc(S(C)(=O)=O)cc2)s1,20µM,9.47µM,–,–[11.4 µM],–,·
OC1c2ccccc2N=C2CCCN21 (stereo not drawn),–,·,·,·,·,·
COCCCN(Cc1ccco1)C(=O)c1cc2c(s1)-c1ccc(Cl)cc1S(=O)(=O)C2,–,–,–,–,–,–
O=C(O)CCCNC(=O)c1cncc(Br)c1,–,–,–,–,–,–
COCCN(CC(=O)NCC1CCCO1)C(=O)CCC(=O)Nc1cc(C)ccn1 (stereo not drawn),–,–,–,–,–,28.2µM
COc1ccc(CNC(=O)CCc2c(C)c3cc4c(C)coc4c(C)c3oc2=O)cc1OC,–,·,–,–,–,–
O=S1(=O)N=C(OCc2ccccc2)c2ccccc21,·,·,·,–,·,·
Cc1ccc(/C(O)=C2\C(=O)C(=O)N(C)C2c2ccc(Br)cc2)cc1 (stereo not drawn),–,–,–,–,–,?
O=[N+]([O-])c1ccc(-c2n(-c3ccccn3)c3ccccc3[n+]2-c2ccccn2)cc1,–,–,–,?,?,50.1µM
O=c1c2ccccc2nnn1CSc1nnc2sc3ccccc3n12,·,·,·,·,–,7.1µM
SMILES,VDR inh,PLK1 PBD block,HP1b binding inh,JMJD2A Tudor,BAZ2B block,G9a inh
COc1cccc(N2C(=O)c3ccncc3C2=O)c1,–,–,–,–,–,–
Cc1c(C#N)c(O)n(CCO)c(=O)c1N=Nc1ccc(S(N)(=O)=O)cc1,–,–,–,–,79.4µM,–
C=C1C(=O)OC2C[C@@]3(C)CCCC(C)C3=CC12 (stereo partly drawn),40µM,·,·,·,·,·
CCOc1ccc(N2C(=O)Cc3ccccc3C2=O)cc1,–,–,–,–,–,–
O=[N+]([O-])c1cccc(OCc2cn3cccnc3n2)c1,–,27µM,?,–[11.4 µM],–,–
COc1ccccc1C(=O)NC(CCSC)C(=O)NNC(=O)c1ccccc1O (stereo not drawn),–,–,–,–,–,–[12.7 µM]
Cc1cccc(CSc2ncc(Cl)c(C(=O)Nc3nc4ccc(F)cc4s3)n2)c1,–,·,–,–,–,–

# Compound activity from PubChem.
